Experiment [1] has as its target Estrogen receptor beta (Homo sapiens) (UniProt Q92731). In words: OT_ER_ERbERb_1440: Odyssey Thera (OT) 24-hour HEK293T Protein-Complementation Assay for Estrogen Receptor-beta/-beta Homodimer (AID 2283380).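 Also: fluorescence gain from ER beta LBD homodimer complementation read by laser scanning cytometry; scored as signal increase over DMSO baseline for both agonists and antagonists.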 The method in brief:
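Fluorescence increase, nuclear for agonists or whole-cell for antagonists, relative to DMSO vehicle, quantified by laser scanning cytometer after fixation and Draq5 staining. Readout from 24 h treatment of HEK293T cells carrying complementation-paired ER beta LBD (aa 310-547).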

Experiment [2] deals with Estrogen receptor (Homo sapiens) (UniProt P03372). The experiment can be described thus: OT_ERa_GFPERaERE_0480: Odyssey Thera (OT) 8-hour HeLa Transcription Induction Assay for Estrogen Receptor (AID 2283381; active = hit-call score of the fitted dose curve at least 0.9, where 1 is the maximum; inactive = score below 0.9). The method in brief:
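HeLa cells dosed with compound and imaged by fluorescence microscopy at 8 h; GFP induction from an ERE reporter quantified by high-content image analysis and fitted as gain of signal against DMSO baseline.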

Experiment [3] has the same target. In words: OT_ERa_GFPERaERE_0120: Odyssey Thera (OT) 2-hour HeLa Transcription Induction Assay for Estrogen Receptor (AID 2283382). Put shortly:
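HeLa cells were dosed with test chemical and read 2 hours later for GFP-ERα/ERE-linked fluorescent protein induction by fluorescence microscopy. Gain-of-signal was fitted relative to DMSO baseline, quantified by high content image analysis.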

The target of experiment [4] is Retinoic acid receptor RXR-alpha (Homo sapiens) (UniProt P19793). In words: OT_NURR1_NURR1RXRa_1440: Odyssey Thera (OT) 24-hour HEK293T Protein Complementation Assay for Nurr1/retinoid X receptor (RXR) (AID 2283386). The method in brief:
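HEK293T cells were dosed with compound and read 24 h later by fluorescence intensity in a protein-fragment complementation format, where Nurr1–RXRα interaction reconstitutes a split reporter. Activity was fitted as gain of signal relative to DMSO baseline.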

Experiment [5] has as its target Peroxisome proliferator-activated receptor gamma (Homo sapiens) (UniProt P37231). In words: OT_PPARg_PPARgSRC1_0480: Odyssey Thera (OT) 8-hour Protein-Complementation Assay for Peroxisome Proliferator-activated Receptor Gamma / SRC-1 Co-activator (AID 2283387).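 Also: nuclear to cytoplasmic split Venus YFP fluorescence ratio reporting PPARg SRC-1 interaction.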 Put shortly: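 Split-YFP (IFP1/IFP2) PPARg/SRC-1 reporter, HEK293T, 37 °C, 5% CO2; 8 h compound; formaldehyde fix + Draq5; high-content imaging, N/C ratio, ≥350 cells/image, positive direction vs DMSO.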

The target is the same in experiment [6]. In words: OT_PPARg_PPARgSRC1_1440: Odyssey Thera (OT) 24-hour Protein-Complementation Assay for Peroxisome Proliferator-activated Receptor Gamma/ SRC-1 Co-activator (AID 2283388).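 Also: nuclear to cytoplasmic ratio of reconstituted Venus YFP fluorescence in fixed imaged cells.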 Put shortly: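 Transient HEK293T, YFP fragments 1-158/159-239 (mutant IFP1/IFP2) fused to PPARg/SRC-1; 24 h dosing; fix 4% formaldehyde, Draq5; Opera imaging 488/635 nm; N/C ratio, gain vs DMSO.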

For experiment [7], the target named is Bile acid receptor (Homo sapiens) (UniProt Q96RI1). In words: OT_FXR_FXRSRC1_0480: Odyssey Thera (OT) 8-hour HEK293T Protein-Complementation Assay for Farnesoid X receptor/SRC-1 Co-activator (AID 2283383). The method in brief: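 HEK293T cells expressing FXR and SRC-1 fused to reporter fragments were dosed with compound for 8 h; fluorescence from the reconstituted reporter marked co-activator recruitment. Gain of signal was fitted against the DMSO baseline.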
Bile acid receptor (Homo sapiens), sequence (Q96RI1 whole entry, looked up, the tested form may be a part): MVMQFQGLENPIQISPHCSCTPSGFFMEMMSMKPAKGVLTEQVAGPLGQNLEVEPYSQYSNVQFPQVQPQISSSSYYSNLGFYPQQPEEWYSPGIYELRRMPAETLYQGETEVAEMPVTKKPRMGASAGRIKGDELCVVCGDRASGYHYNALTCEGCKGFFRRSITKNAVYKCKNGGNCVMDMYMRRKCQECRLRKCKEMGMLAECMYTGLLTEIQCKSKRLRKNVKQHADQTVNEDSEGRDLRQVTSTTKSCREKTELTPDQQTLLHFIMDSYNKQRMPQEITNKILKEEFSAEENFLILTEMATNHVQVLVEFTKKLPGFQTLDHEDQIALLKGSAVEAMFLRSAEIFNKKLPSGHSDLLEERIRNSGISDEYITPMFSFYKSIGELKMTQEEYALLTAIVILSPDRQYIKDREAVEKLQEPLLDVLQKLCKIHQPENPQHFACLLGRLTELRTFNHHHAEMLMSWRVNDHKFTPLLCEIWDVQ

Experiment [8] has the same target. The experiment can be described thus: OT_FXR_FXRSRC1_1440: Odyssey Thera (OT) 24-hour HEK293T Protein-Complementation Assay for Farnesoid X receptor/SRC-1 Co-activator (AID 2283384). Put shortly: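 HEK293T cells were dosed with compound and read 24 h later by fluorescence intensity from protein-fragment complementation reporting FXR/SRC-1 co-activator interaction. Gain of signal was fitted relative to DMSO negative control as baseline.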

The target of experiment [9] is Retinoic acid receptor RXR-alpha (Homo sapiens) (UniProt P19793). In words: OT_NURR1_NURR1RXRa_0480: Odyssey Thera (OT) 8-hour HEK293T Protein Complementation Assay for Nurr1/retinoid X receptor (RXR) (AID 2283385). Put shortly:
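HEK293T cells expressing Nurr1 and RXRα fused to reporter fragments were dosed with compound for 8 hours. Complex formation was read as fluorescence intensity and analysed as gain of signal against DMSO as baseline.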

A short description of experiment [10]: CEETOX_H295R_11DCORT: CeeTox H295R High-throughput Steroidogenesis Assay for 11-Deoxycortisol (11DCORT) (AID 2283432; active = hit-call score of the fitted dose curve at least 0.9, where 1 is the maximum; inactive = score below 0.9;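 as to AC50: human adrenal H295R cells prestimulated with 10 µM forskolin for 48 h; 11-deoxycortisol secreted into the medium measured by LC-MS/MS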). The following applies: actives raise or lower the signal. The method in brief:
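Steroidogenesis in human H295R cells: 48 h chemical exposure after forskolin priming, 11-deoxycortisol measured by LC-MS/MS.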

Here are results for 43 molecules from PubChem BioAssay (EPA / NIEHS).

Records with an inconclusive call do not appear. A structure can be active in one record and inactive in another. Calls of active or inactive are those of the source. The calls were made as follows, unless noted: active = hit-call score of the fitted dose curve at least 0.9, where 1 is the maximum; inconclusive = response in the unintended direction; inactive = score below 0.9.

What is called AC50 is the concentration at which the activity in the assay is half-maximal.

Estrogen receptor beta (Homo sapiens), sequence (Q92731 whole entry, looked up, the tested form may be a part): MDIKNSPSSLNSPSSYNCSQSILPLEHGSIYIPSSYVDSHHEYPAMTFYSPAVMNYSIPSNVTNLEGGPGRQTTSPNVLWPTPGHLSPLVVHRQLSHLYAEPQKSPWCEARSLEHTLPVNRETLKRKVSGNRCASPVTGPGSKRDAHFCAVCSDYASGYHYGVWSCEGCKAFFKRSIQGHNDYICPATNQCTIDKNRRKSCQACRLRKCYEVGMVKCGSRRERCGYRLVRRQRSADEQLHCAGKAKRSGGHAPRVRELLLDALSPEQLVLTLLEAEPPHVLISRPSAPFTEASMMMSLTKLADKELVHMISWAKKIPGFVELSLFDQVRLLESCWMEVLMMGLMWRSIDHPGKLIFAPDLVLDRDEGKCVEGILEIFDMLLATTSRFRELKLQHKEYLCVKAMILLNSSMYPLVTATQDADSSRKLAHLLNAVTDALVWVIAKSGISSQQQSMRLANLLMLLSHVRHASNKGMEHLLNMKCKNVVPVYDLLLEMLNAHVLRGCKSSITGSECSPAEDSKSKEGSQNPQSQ
Estrogen receptor (Homo sapiens), sequence (P03372 whole entry, looked up): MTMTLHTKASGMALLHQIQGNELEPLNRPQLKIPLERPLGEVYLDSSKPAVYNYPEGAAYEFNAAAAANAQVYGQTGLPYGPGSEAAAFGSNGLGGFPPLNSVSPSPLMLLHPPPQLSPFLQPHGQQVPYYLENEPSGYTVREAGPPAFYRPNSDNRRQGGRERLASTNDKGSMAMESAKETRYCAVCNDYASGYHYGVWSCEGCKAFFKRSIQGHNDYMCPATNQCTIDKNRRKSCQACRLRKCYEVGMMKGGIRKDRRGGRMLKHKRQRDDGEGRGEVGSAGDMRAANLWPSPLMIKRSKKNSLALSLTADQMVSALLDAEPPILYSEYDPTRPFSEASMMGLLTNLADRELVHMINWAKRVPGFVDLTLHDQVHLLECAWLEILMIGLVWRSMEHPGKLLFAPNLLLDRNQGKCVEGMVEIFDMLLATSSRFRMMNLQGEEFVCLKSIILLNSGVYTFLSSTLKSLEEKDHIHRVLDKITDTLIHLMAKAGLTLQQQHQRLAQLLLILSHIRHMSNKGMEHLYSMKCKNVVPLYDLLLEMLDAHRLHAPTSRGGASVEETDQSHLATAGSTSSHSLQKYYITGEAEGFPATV
Peroxisome proliferator-activated receptor gamma (Homo sapiens), sequence (P37231 whole entry, looked up): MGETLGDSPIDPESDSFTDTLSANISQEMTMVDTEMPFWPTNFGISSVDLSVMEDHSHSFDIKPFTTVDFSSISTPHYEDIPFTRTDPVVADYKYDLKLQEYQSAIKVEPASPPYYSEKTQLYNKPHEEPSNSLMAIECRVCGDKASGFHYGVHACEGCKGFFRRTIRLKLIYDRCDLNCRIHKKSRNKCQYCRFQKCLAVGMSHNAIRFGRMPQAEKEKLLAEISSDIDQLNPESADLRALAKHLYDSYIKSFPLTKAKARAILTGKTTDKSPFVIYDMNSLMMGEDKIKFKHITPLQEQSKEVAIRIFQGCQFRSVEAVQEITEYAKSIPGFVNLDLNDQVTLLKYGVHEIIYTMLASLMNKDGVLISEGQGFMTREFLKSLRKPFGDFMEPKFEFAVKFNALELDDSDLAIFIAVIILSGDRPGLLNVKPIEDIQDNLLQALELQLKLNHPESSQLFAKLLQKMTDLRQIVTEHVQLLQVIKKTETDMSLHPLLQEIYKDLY
Retinoic acid receptor RXR-alpha (Homo sapiens), sequence (P19793 whole entry, looked up, the tested form may be a part): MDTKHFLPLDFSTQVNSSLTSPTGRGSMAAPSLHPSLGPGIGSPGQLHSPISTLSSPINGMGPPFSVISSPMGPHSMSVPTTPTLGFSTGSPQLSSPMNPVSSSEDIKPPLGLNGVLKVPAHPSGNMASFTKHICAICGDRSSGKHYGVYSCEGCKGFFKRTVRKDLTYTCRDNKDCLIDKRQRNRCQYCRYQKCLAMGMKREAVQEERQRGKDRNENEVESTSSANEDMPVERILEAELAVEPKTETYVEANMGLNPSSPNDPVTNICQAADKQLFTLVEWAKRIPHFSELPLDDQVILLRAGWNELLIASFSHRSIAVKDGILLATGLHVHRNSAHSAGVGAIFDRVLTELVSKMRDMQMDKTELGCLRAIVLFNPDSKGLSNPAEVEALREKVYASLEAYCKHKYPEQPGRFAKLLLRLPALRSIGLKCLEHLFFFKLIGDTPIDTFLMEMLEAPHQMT

With `CCCN(CCC)c1c([N+](=O)[O-])cc(C(C)C)cc1[N+](=O)[O-]`, the AC50 is 7.26 µM (active) in [1], 12.2 µM (active) in [2] and 80.9 µM (active) in [4]. Besides, the molecule was classed as inactive in [3], in [4], in experiment [5] and in experiment [6].
Regarding `O=NN1CCCC1`, the AC50 in experiment [1] was 50 µM (active). Besides, the result in experiment [2], in [3], in experiment [7], in [8], in experiment [5] and in experiment [6] was inactive.
For `CCN(CC)c1ccccc1`, the outcome in experiment [1], in experiment [2], in experiment [3], in experiment [8], in experiment [4] and in experiment [5] was inactive. Besides, the result in experiment [6] was inactive.
For `O=P1(N(CCCl)CCCl)NCCCO1` (stereo not drawn), the outcome in experiment [1], in [2], in [3], in experiment [4], in experiment [5] and in experiment [6] was inactive.
Regarding `c1nc[nH]n1`, the call in [1], in experiment [2], in experiment [3], in experiment [7], in [4] and in experiment [5] was inactive. Also, the outcome in [6] was inactive.
For the molecule `CC(C)(C)N(NC(=O)c1ccc(Cl)cc1)C(=O)c1ccccc1`, the molecule was classed as inactive in [1], in experiment [2], in [3], in experiment [8], in experiment [4] and in experiment [5]. Besides, in experiment [6], the outcome was inactive. In experiment [7], the AC50 is 70.1 µM (active).
As for `CCCCc1ccccc1`, the call in [1], in experiment [2], in experiment [3], in experiment [7], in [9] and in [4] was inactive. Further, the result in experiment [5] and in experiment [6] was inactive.
Regarding `CC(C)Nc1ccc(Nc2ccccc2)cc1`, the outcome in experiment [10] was inactive.
Still for that read-out and setting: the entry for `Nc1ccc([N+](=O)[O-])cc1Cl` is “inactive”.
For `Nc1ccc(Cl)cc1`, the outcome in experiment [2], in [3], in experiment [9], in experiment [4], in experiment [5] and in [6] was inactive. Moreover, the result in experiment [10] was inactive. Besides, the AC50 in [4] was 2.33 µM (active).
For `CCOS(=O)(=O)OCC`, the result in [1], in experiment [2], in experiment [3], in experiment [4], in experiment [5] and in experiment [6] was inactive.
In the case of `CO/N=C(/C(=O)OC)c1ccccc1COc1ccccc1C`, the AC50 in experiment [2] was 15.7 µM (active); in experiment [3], 21.9 µM (active); in experiment [7], 13.4 µM (active); in experiment [8], 12.4 µM (active); in [10], 3.98 µM (active).
In the case of `c1cc2c3c(cccc3c1)CC2`, the result in [1], in experiment [2], in experiment [3], in [4], in experiment [5] and in experiment [6] was inactive.
Regarding `O=C(O)CF`, the call in [1], in experiment [2], in [3], in [5] and in [6] was inactive.
As for `N#Cc1c(-c2ccc(Cl)cc2)[nH]c(C(F)(F)F)c1Br`, the AC50 in experiment [10] was 0.37 µM (active).
`c1ccc(OP(Oc2ccccc2)Oc2ccccc2)cc1`: the outcome in experiment [1], in [2], in experiment [3], in experiment [4], in experiment [5] and in [6] was inactive. Also, the molecule was called inactive in [10].
`CSC(C)(C)C=NO`: the molecule was called inactive in [2], in experiment [3], in experiment [5] and in experiment [6].
Turning to `Nc1cc2c3c(c1)C(c1ccccc1)=N[C@@H](NC(=O)c1cccnc1)C(=O)N3CC2`, the result in experiment [1], in experiment [2], in [3], in experiment [4], in experiment [5] and in [6] was inactive. For the same molecule, the AC50 in experiment [10] was 62 µM (active).
As to `CCC1(c2ccccc2)C(=O)N=C(O)NC1=O` (stereo not drawn), the result in experiment [1], in experiment [2], in experiment [3], in [4], in experiment [5] and in [6] was inactive.
Consider `CC1(C)CN=C(NN=C(/C=C/c2ccc(C(F)(F)F)cc2)/C=C/c2ccc(C(F)(F)F)cc2)NC1`, for which the outcome in experiment [1], in experiment [2], in [3], in [5] and in experiment [6] was inactive.
`CC(=O)c1ccc(-c2ccccc2)cc1`: in experiment [10], the result was inactive.
Consider `c1ccc2c(c1)Nc1ccccc1S2`, for which the result in experiment [1], in [2], in experiment [3], in experiment [4], in [5] and in experiment [6] was inactive.
As for `c1ccc2c(c1)sc1ccccc12`, the call in experiment [2], in [3], in [5] and in experiment [6] was inactive.
With `Cc1cccc(N)c1`, the molecule was called inactive in experiment [2], in experiment [3], in experiment [5] and in experiment [6].
As to `COP(N)(=S)OC`, the outcome in [10] was inactive.
In the case of `CCOP(=S)(NC(C)C)Oc1ccccc1C(=O)OC(C)C` (stereo not drawn), in [10], the AC50 is 12.8 µM (active).
With `FC(F)(F)c1ccc(Cl)cc1`, the result in [1], in experiment [2], in [3], in experiment [4], in [5] and in experiment [6] was inactive.
Turning to `ClC(Cl)=C(c1ccc(Cl)cc1)c1ccccc1Cl`, the result in experiment [10] was inactive.
In the case of `ClC(Cl)c1ccccc1`, the molecule was classed as inactive in experiment [2], in experiment [3], in [9], in experiment [5] and in [6].
On to `COC(N)=O`, for which the result in experiment [1], in experiment [2], in [3], in experiment [4], in experiment [5] and in experiment [6] was inactive.
`O=C(O)C(Cl)Cl`: the outcome in experiment [2], in experiment [3], in [4], in [5] and in [6] was inactive.
For the molecule `Oc1ccc(I)cc1`, the result in experiment [10] was inactive.
For the molecule `CCCCOCC1CO1` (stereo not drawn), the molecule was called inactive in [2], in experiment [3], in experiment [4], in experiment [5] and in experiment [6].
As to `CC(C)(C)c1ccc(O)cc1`, the molecule was called inactive in experiment [4], in [5] and in experiment [6].
For the molecule `O=P(Oc1ccccc1)(Oc1ccccc1)Oc1ccccc1`, the AC50 is 12.4 µM (active) in experiment [2], 7.54 µM (active) in experiment [3], 11.9 µM (active) in experiment [7] and 2.92 µM (active) in [10]. Besides, the call in experiment [8], in [4], in [5] and in [6] was inactive.
Regarding `OCC1CO1` (stereo not drawn), the molecule was classed as inactive in [2], in experiment [3], in experiment [8], in experiment [4], in [5] and in [6].
Consider `CN(C)C(=O)Cl`, for which the result in [2], in experiment [3], in [5] and in [6] was inactive.
Turning to `O=c1ssc(Cl)c1Cl`, the result in experiment [2], in experiment [3], in experiment [5] and in [6] was inactive. Besides, the AC50 in experiment [8] was 11.4 µM (active).
On to `CCOC(=O)c1ccccc1C(=O)OCC`, for which the call in experiment [2], in [3], in [9], in experiment [4], in experiment [5] and in experiment [6] was inactive.
As for `CCOP(=S)(OCC)SCn1nnc2ccccc2c1=O`, the result in experiment [10] was inactive.
Take `[N-]=[N+]=[N-]`: the result in experiment [2], in experiment [3], in [5] and in experiment [6] was inactive.
Regarding `CCCCOCCOP(=O)(OCCOCCCC)OCCOCCCC`, the result in experiment [1], in experiment [2], in experiment [3], in experiment [4], in experiment [5] and in [6] was inactive. Also, the molecule was classed as inactive in experiment [10].
Turning to `O=[N+]([O-])c1ccc(Cl)c(Cl)c1`, the result in experiment [2], in [3], in [7], in [8], in experiment [5] and in experiment [6] was inactive.
